Here are results for 13 compounds from PubChem BioAssay (NCI).

This is part of a sample that, as a whole, favours compounds with a hit. Of some 83,000 tested, about 20% had one in any assay.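 Values shown are percent growth following 48 h exposure of cells in 96-well plates to a single concentration of compound; below 10 was considered active.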 Unmarked numbers belong to inactive results. The source made the active and inactive calls.

Experiment in all cases: NCI-60 one-dose screen, 48 h (100 = growth as untreated, 0 = no growth, -100 = all killed)
Conditions in all cases: 10 µM unless noted

Test [1] deals with NCI-H23 lung.
For test [2], the system named is NCI-H322M lung.
Test [3] deals with HOP-62 NSCLC.
In test [4] the test system is NCI-H460 lung.
Test [5] deals with HOP-92 NSCLC.
The subject of test [6] is NCI-H522 lung.
The subject of test [7] is A549/ATCC NSCLC.
The subject of test [8] is 786-0 renal.
In test [9] the test system is COLO 205 colon.
Test [10] relates to DU-145 prostate.

Regarding `CCOC(=O)c1sc(-c2ccc(OS(=O)(=O)C[C@]34CCC(CC3=O)C4(C)C)c(C=O)c2)nc1C`, the growth in test [1] was 28.5%; in test [2] it was 50.4%; in [3], 8.26% (active); in test [4] it was -1.32% (active); in test [5] it was 38.4%; in [6] it was 1.5% (active). Further, the growth is 15.4% in test [7], 27.4% in test [8], -34.9% (active) in test [9] and 21.3% in test [10].
Turning to `O=C(CSc1ccc2nnc(-c3cccc(F)c3)n2n1)Nc1ccc2c(c1)OCO2`, the growth in test [1] was 76.5%; in test [2], 85%; in [3], 81.4%; in test [4] it was 81.1%; in [5], -6.23% (active); in test [6] it was 85.4%. Moreover, the growth in test [7] was 52.8%; in test [8] it was 93.6%; in test [9], 112%; in test [10] it was 77.1%.
As to `COc1ccc(/C=C2\N=C(c3ccccc3)N(c3ccc(-c4nc5ccc(C)cc5s4)cc3)C2=O)cc1`, the growth in [1] was 87.1%; in test [2], 60.3%; in test [3], 99.2%; in test [4] it was 89.6%; in test [5], 82.4%; in test [6] it was 67.1%. The growth in test [7] was 70%; in test [8] it was 91%; in [9], 97.1%; in test [10], 77.9%.
Take `CC[C@]1(O)C[C@@H]2CN(CCc3c([nH]c4ccccc34)[C@@](C(=O)OC)(c3cc4c(cc3OC)N(C)[C@H]3[C@@](O)(C(=O)OC)[C@H](OC(C)=O)[C@]5(CC)C=CCN6CC[C@]43[C@@H]65)C2)C1`: the growth in [1] is 26.8%; in [2], 39.9%; in [3], 35%; in test [4], 4.41% (active); in test [5], -9.28% (active); in [6] it was 4.5% (active). The growth in [7] was 17.8%; in test [8] it was 9.87% (active); in test [9] it was -10.8% (active); in test [10], -7.13% (active).
With `O=C(c1nc2ccccc2[nH]1)C1C(c2ccc([N+](=O)[O-])cc2)C2CC3CCCCC3N2[C@@]12C(=O)Nc1cc(Cl)ccc12` (stereo not given in full), the growth in [1] is 26.2%; in [2], 47.6%; in [3], 41.3%; in test [4], 11.2%; in [5], 20.1%; in test [6] it was 34.7%. Also, the growth was 18.5% in test [7], 38.5% in test [8], 22.2% in test [9] and 51.3% in [10].
For the compound `O=c1c2cc(F)ccc2sc2c(NCCCNCCO)nc3ccc(Cl)cc3c12`, the growth was 81.6% in test [1]; 79.2% in test [2]; 61% in test [3]; -53.8% (active) in [4]; 36.8% in test [5]; 49.1% in test [6]. The growth in [7] was 57.7%; in [8], 58.8%; in [9] it was 3.05% (active); in test [10], 37.7%.
With `O=C(N=Nc1c(O)[nH]c2ccccc12)c1oc2ccccc2c1CN1CCN(c2ccccc2)CC1`, the growth was -0.112% (active) in test [1]; 33.2% in test [2]; 7.31% (active) in [3]; -65.3% (active) in [4]; -12% (active) in test [5]; 20.4% in test [6]. Besides, the growth in [7] was -13.5% (active); in [8], -83.2% (active); in [9], 12.7%; in test [10], -34.2% (active).
For the compound `CC(C)Cn1c2c(c(=S)[nH]c1=O)CCC2`, the growth is 104% in [1]; 103% in test [2]; 102% in test [3]; 105% in test [4]; 113% in [5]; 96.1% in test [6]. Further, the growth in test [7] is 103%; in [8], 104%; in test [9] it was 117%; in [10], 111%.
`Nc1no[n+]([O-])c1-c1nnc2c(n1)-c1ccccc1C2=O`: the growth is -40.8% (active) in [1]; 74.1% in test [2]; 104% in test [3]; 65.8% in test [4]; 55.1% in test [5]; 96% in test [6]. In addition, the growth in test [7] is 98.1%; in test [8] it was 97.2%; in test [9], 42.1%; in test [10], 1.97% (active).
For the compound `Brc1ccc(Nc2nc3ccccc3nc2Nc2ccc(Br)cc2)cc1`, the growth was -16.4% (active) in test [1]; -13.1% (active) in test [2]; -63.4% (active) in [3]; 2% (active) in test [4]; -25.9% (active) in test [5]; -54.1% (active) in test [6]. For the same compound, the growth was -6.83% (active) in test [7], -30.2% (active) in test [8], -96.2% (active) in test [9] and 14.2% in test [10].
In the case of `O=C(CN1C=NC2C(N3CCOCC3)=NC=NC21)c1ccc(Br)cc1` (stereo not given), the growth in test [1] was 99.2%; in test [2] it was 97.2%; in test [3], 103%; in [4], 99.9%; in test [5], 106%; in test [6], 87.2%. Also, the growth was 103% in test [7], 103% in test [8], 112% in [9] and 107% in test [10].
For the compound `O=C(O)c1cn(C2CC2)c2cc(N3CCN(C(=O)C[n+]4ccccc4)CC3)c(F)cc2c1=O`, the growth in test [1] was 104%; in [2], 105%; in [3], 103%; in test [4], 106%; in [5], 98.5%; in [6], 93.4%. For the same compound, the growth in [7] was 99.1%; in [8] it was 98.5%; in test [9], 121%; in test [10], 102%.
On to `COc1ccc(C2c3ccc4ccccc4c3Oc3ncn(CCCn4ccnc4)c(=N)c32)cc1OC` (stereo not given), for which the growth was 60.6% in test [1]; 49.8% in [2]; 73.4% in [3]; 55.8% in test [4]; 24.3% in test [5]; 72.6% in [6]. For the same compound, the growth in test [7] is 55.3%; in test [8] it was 68.4%; in test [9] it was 53.4%; in test [10], 79%.
